Test results from PubChem BioAssay (NCATS).
Results filed as inconclusive are left out. Unmarked numbers belong to inactive results. Calls come from the whole dose curve; as a rule, active = well fitted inhibition curve with a large enough effect; inconclusive = small, poorly fitted or top-dose-only effect; inactive = flat fitted curve, though single readings scatter.

target: Calcium and integrin-binding protein 1 (Homo sapiens) (UniProt Q99828); assay: Primary qHTS for Identification of Calcium Integrin Binding Protein 1 (CIB1) Competitor (AID 1508620); conditions: CIB1-GST / FITC-alphaIIb peptide fluorescence polarization; series mostly up to 114 µM; activity change, negative = inhibition: at the top concentration; note: top concentration of the series differs between compounds
Sequence (Q99828 whole entry, looked up): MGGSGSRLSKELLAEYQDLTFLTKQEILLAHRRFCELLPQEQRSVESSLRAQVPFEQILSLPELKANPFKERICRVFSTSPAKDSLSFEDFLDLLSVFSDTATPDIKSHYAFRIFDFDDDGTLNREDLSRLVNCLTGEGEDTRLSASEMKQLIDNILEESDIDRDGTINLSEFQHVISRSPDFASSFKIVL
How it was run: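 Fluorescence polarization competition: GST-tagged CIB1 (1 uM final) preincubated with compound 15 min at room temperature, then FITC-labelled alphaIIb peptide (100 nM final) added. After 15 min at room temperature, polarization read at Ex 480/Em 540.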
% is set by controls: 0 for no effect and ±100 for the full control effect.

Row | Compound | activity change, negative = inhibition
1 | CN(C)C(=O)NC1(c2ccccc2)CCN(CCC[C@]2(c3ccc(Cl)c(Cl)c3)CCCN(C(=O)c3ccccc3)C2)CC1 | 0.827%
2 | CC(=O)OC1C(OC(=O)c2ccccc2)C2C(=C(C)CCC2(C)C)C23CCC(C)(C2)C(=O)CC13 (stereo not given) | -2.95% [at 57.7 µM]
3 | O=C(Nc1ccc2[nH]c(=O)oc2c1)C(=O)N1CCC(Cc2ccc(F)cc2)CC1 | -3.94%
4 | NC(=O)c1cnc(N[C@@H]2CCCC[C@H]2N)nc1Nc1cccc(-n2nccn2)c1 | 2.24%
5 | COc1cc2c(cc1OC)CN(C(=O)/C=C/c1c(-c3ccccc3)n(C)c3ncccc13)CC2 | -6.39%
6 | CCN1CCC[C@@H]1CNC(=O)c1ccc2c(c1)NC(=O)c1cccc(C)c1S2 | 2.54%
7 | Cc1ccc(-c2ncccn2)c(C(=O)N2C[C@H](COc3ccc(F)cn3)CC[C@H]2C)c1 | 1.43%
8 | CCOc1cc(C(C)(C)C)ccc1C1=NC(C)(c2ccc(Cl)cc2)C(C)(c2ccc(Cl)cc2)N1C(=O)N1CCN(CCCS(C)(=O)=O)CC1 (stereo not given) | -10.6%
9 | CCc1cc(C(N)=O)ccc1-n1nc(C(C)C)c2c(-n3cnc(-c4cnn(C)c4)c3)ccnc21 | -13.4%
10 | COc1ccccc1OCCNCC(O)CCOc1cccc2[nH]c3ccccc3c12 (stereo not given) | 4.79%
